Bioassay records: PubChem, National Center for Advancing Translational Sciences (NCATS)
Rows were chosen to be rich in hits. Some 2.7% of all compounds tested hit in one or more screens of this group.
gsp ag = agonists of gsp mutant (McCune-Albright syndrome). Potency, µM (doses to about 76.9 µM), for inactives: at the highest dose activation (cAMP increase), most hits filed as activators. actives 0.13% (n = 340,000). gsp mutant cells, cAMP HTRF, 30 min; active means well fitted activation curve with a large enough effect; inconclusive means small, poorly fitted or top-dose-only effect, or another doubt; inactive means no such curve, though single readings can be large or run the other way; cell line not stated here;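 further: phosphodiesterase inhibitor Ro 20-1724 added with compounds to block cAMP breakdown; potency means the concentration at half of the fitted maximal effect; nearly all actives have a fitted effect of over 60% in size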
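Cells in DMEM/10% FBS with G418 were pretreated with compounds in DMSO plus […] (300 uM stock) for 30 min at 37C. cAMP was measured by HTRF (cAMP-d2 plus anti-cAMP antibody-K) after 30 min at room temperature.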
gsp antagonist = gsp mutant antagonism; gsp-mutant cells, cAMP HTRF, 30 min; Potency, µM (highest dose often 76.9 µM), without a hit: at the top dose activity change, negative = inhibition, usual class: inhibitors; actives 0.4% (n = 340,000); calls by dose curve; cell line not stated here;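 further: intracellular cAMP measured with PDE inhibitor Ro 20-1724 present during compound exposure; potency means the concentration at half of the fitted maximal effect; on the % scale 0 is the no-effect control and ±100 the full control effect; nearly all actives have a fitted effect of over 65% in size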
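Measurement of cellular cAMP by homogeneous time-resolved fluorescence following a 30 min compound exposure at 37C. The PDE inhibitor […] was present throughout; the assay buffer was DPBS with 0.05% BSA and 0.005% Tween 20.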
pAkt inh = inhibitors of Akt phosphorylation. activity change, % for hits at 50 µM. Neuro2A IGF-stimulated pAkt S473 HTRF, 20 min; active compounds read low. actives 0.32% (n = 360,000); in the data active means activity change below about -80%; inconclusive means mostly about -51% to -80%; further: on the % scale 0 is the no-effect control and ±100 the full control effect
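Neuro2A cells in DMEM with 0.5% FBS, overnight at 37 deg C, given compound at single 50 µM final, then IGF (6 nM final) for 20 min at 37 deg C. Lysed; phospho-Akt Ser473 by HTRF after 24 h, 665/615 ratio.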
RXFP1 agonist = activates the human relaxin receptor RXFP1; HEK293T-RXFP1 cAMP TR-FRET, 30 min; response scale: percent of porcine relaxin response, buffer zero; Potency, µM (series often up to 57.5 µM), without a hit: at the top dose activation, most hits filed as activators; actives 0.3% (n = 370,000); Q9HBX9; active means well fitted activation curve with a large enough effect; inconclusive means small, poorly fitted or top-dose-only effect; further: potency means the concentration at half of the fitted maximal effect; on the % scale 0 is the no-effect control and ±100 the full control effect; nearly all actives have a fitted effect of over 60% in size
Target sequence (Q9HBX9 whole entry, looked up): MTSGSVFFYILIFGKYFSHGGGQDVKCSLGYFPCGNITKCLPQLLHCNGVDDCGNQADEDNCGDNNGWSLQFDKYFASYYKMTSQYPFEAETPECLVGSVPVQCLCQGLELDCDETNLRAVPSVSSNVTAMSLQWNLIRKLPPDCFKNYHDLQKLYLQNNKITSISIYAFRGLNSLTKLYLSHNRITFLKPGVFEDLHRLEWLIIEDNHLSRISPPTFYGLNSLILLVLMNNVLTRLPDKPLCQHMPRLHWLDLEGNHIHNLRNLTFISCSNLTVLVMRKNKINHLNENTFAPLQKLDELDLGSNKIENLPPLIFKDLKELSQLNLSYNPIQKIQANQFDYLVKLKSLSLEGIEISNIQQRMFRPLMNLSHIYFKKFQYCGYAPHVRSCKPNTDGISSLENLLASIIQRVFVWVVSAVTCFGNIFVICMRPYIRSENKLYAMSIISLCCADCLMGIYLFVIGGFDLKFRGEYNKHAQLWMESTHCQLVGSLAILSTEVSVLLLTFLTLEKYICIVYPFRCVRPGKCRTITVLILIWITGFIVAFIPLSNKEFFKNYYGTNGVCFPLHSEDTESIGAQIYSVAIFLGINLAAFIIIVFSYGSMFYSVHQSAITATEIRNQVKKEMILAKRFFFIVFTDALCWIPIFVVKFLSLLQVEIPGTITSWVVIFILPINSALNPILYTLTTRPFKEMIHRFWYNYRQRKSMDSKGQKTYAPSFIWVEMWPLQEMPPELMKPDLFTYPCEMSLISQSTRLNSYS
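HEK293 cells stably expressing RXFP1, treated 30 min at 37C with compounds plus PDE4 inhibitor Ro 20174; cAMP measured by HTRF TR-FRET. Normalized to buffer and 29 nM porcine relaxin; EC50 by Hill fit.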
ClpP mod = qHTS Assay for Activators of ClpP | Potency, µM (titrated, usually from 57.5 µM), for the others: top-dose activity change, negative = active | actives 1.9% (n = 340,000) | ATP-dependent Clp protease proteolytic subunit (Bacillus subtilis (strain 168)), P80244 | purified B. subtilis ClpP, FRET peptide cleavage, 20 min; active means well fitted falling curve with a large enough effect; inconclusive means small, poorly fitted or top-dose-only effect; inactive means no such curve, though single readings can be large or run the other way; further: potency means the concentration at half of the fitted maximal effect; the source files actives as falling curves though it sought activators and does not explain the sign; nearly all actives have a fitted effect of over 65% in size
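Buffer: 100 mM Tris/HCl pH8, 100 mM KCl, 0.05% low protease BSA, 2.5% glycerol, 0.01% Tween-20. ClpP 10 microg/mL final; 20 min RT; delta FRET normalized to ADEP and DMSO controls.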
RXFP1 antag = antagonists of human relaxin receptor RXFP1; Q9HBX9; HEK293-RXFP1, relaxin-stimulated cAMP HTRF, 30 min; active compounds read low; activity change, negative = inhibition, % at 57.5 µM; actives 0.59% (n = 350,000); AID 1259400;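 active means activity change of -60% or lower, but not beyond a set lower limit; inconclusive means change between -60% and -40%, or beyond the set limit; inactive means change above -40%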; further: on the % scale 0 is the no-effect control and ±100 the full control effect
* marks the source's active call; other numbers are inactive results; i = inactive; ? = inconclusive; · = not tested or not shown; [ ] = remark or other dose.

SMILES	gsp ag	gsp antagonist	pAkt inh	RXFP1 agonist	ClpP mod	RXFP1 antag
O=C(CCN1C(=O)/C(=C\c2ccccc2)SC1=S)NNC(=O)c1ccncc1	-7.9%	-16.1%	i	-2.8%	-0.6%	-9.7
COc1ccc2nc3oc(C(=O)NCCCOC(C)C)cc3cc2c1	?	50.1µM*	i	6.1%	3.8%	-6.7
CC(=O)N1CCCc2cc(S(=O)(=O)N3CCC(C(=O)Nc4c(C)cccc4C)CC3)ccc21	·	·	·	-0.2%	-1.2%	-18.2
C=C1c2cc(OC)ccc2NC(=O)N1CC	20.7%	15.1%	i	3.1%	3.16µM*	-10.2
Cc1csc(Sc2nc3c(c(=O)[nH]c(=O)n3C)n2Cc2ccccc2Cl)n1	0.7%	39.8µM*	i	-1.3%	0.4%	-11.0
Cc1c(C(=O)NCc2ccc(Cl)cc2)oc2ccc3c(c12)C(=O)CC(C)(C)O3	·	·	·	1.3%	?	-10.7
CC(C)CC(=O)Nc1cc(-c2ccccc2F)nn1-c1ccccc1	·	·	·	1.2%	-6.0%	·
COc1ccc(NC(=O)c2ccc(-n3cncn3)c([N+](=O)[O-])c2)cc1	-12.0%	-6.8%	i	3.6%	·	15.1
COCCNC(=O)CCC(=O)N1Cc2cccc(OC)c2Oc2ncccc21	·	·	·	0.7%	-0.7%	-15.9
Cc1ccc2c(n1)sc1c(-c3ccccc3)c(C#N)c(N)nc12	12.0%	8.7%	i	4.2%	35.5µM*	-2.5
CCOc1ccc2nc(NCCNC(=O)C(C)C)c(C)cc2c1	-1.7%	-1.9%	i	1.9%	15.8µM*	-3.4
C=CCOc1c(Cl)cc(CNCCC)cc1Cl	-3.0%	6.5%	-91.4%*	2.7%	-1.3%	-7.8
CCOc1ccc(Nc2oc(-c3ccc(COc4ccc(C)cc4)o3)nc2C#N)cc1	·	·	·	0.1%	48.9%	-3.8
O=C(N/N=C/c1cccc(F)c1)c1cc(-c2ccco2)nc2ccccc12	-1.3%	10.6%	i	3.9%	31.6µM*	-16.6
CC(=O)OCCCNc1cc(Sc2nc3ccccc3s2)c2nonc2c1[N+](=O)[O-]	13.3%	12.8%	i	8.8%	1.5%	-16.5
Cc1sc2ccccc2c1CNC[C@H]1O[C@@H](n2cnc(C(N)=O)n2)[C@H](O)[C@@H]1O	·	1.3%	i	·	1.3%	·
COc1cc(-c2nc(-c3cccc(C)c3)no2)cc(OC)c1OC	-14.9%	-4.2%	i	0.3%	-25.3%	20.2
CC(=O)c1cccc(NC(=O)CCn2c(=O)oc3ccccc32)c1	3.3%[15.4 µM]	-3.7%	i	0.2%	·	-5.4
c1cnc(SCCOc2ccc3c(c2)CCC3)nc1	-44.9%	?	-117.5%*	0.7%	-1.2%	-4.2
O=C(NCc1n[nH]c(=S)n1-c1cccc(Cl)c1)c1ccc(S(=O)(=O)N2CCCC2)cc1	30.0%	-0.3%	·	-1.5%	-1.6%	29.2
N#Cc1c(-c2ccc([N+](=O)[O-])cc2)nc2n(c1=O)CCS2	14.1µM*	-5.7%	i	24.1%	0.7%	7.7
Cn1c(N2CCOCC2)nc(-c2ccccc2)c1-c1ccccc1	-28.2%	0.1%	i	-0.9%	11.2µM*	4.1
COc1ccc(Cl)cc1-c1n[nH]c(=S)o1	14.1µM*	-1.2%	i	6.31µM*	?	-4.5
Cc1ccccc1OCCC(=O)OCC(=O)Nc1ccc2[nH]c(=O)[nH]c2c1	-27.0%	6.6%	i	0.9%	31.6µM*	-13.3
CCOc1ccc2[nH]c(=O)c(C(c3nnnn3C3CCCCC3)N3CCN(CC)CC3)cc2c1 (stereo not given)	-4.7%	7.9%	i	1.9%	25.1µM*	-9.4
SMILES	gsp ag	gsp antagonist	pAkt inh	RXFP1 agonist	ClpP mod	RXFP1 antag
CCc1ccccc1Nc1nn2c(=O)c3ccc(C(=O)NCCCOC(C)C)cc3nc2s1	·	·	·	2.9%	-7.5%	17.4
COc1cc2cc(CN(CCCO)S(=O)(=O)c3ccccc3Cl)c(=O)[nH]c2cc1OC	-6.7%	-2.0%	i	6.6%	?	0.6
CCC1Oc2ccc(C)cc2N(CC(=O)NCCc2ccccc2)C1=O (stereo not given)	·	·	·	-0.3%	-0.8%	2.4
CCN(C(=O)COC(=O)C1=COCCO1)c1c(N)n(Cc2ccccc2)c(=O)[nH]c1=O	-53.0%	15.8%	i	2.2%	14.1µM*	-5.2
COC(=O)c1c(NC(=O)COC(=O)[C@@H](NS(=O)(=O)c2ccc(C)cc2)C(C)C)sc2c1CCC2	3.1%[15.4 µM]	-20.4%	i	0.7%	28.2µM*	-9.7
O=c1[nH]c2cc3c(cc2cc1CN(Cc1nnnn1C1CCCC1)C1CCCC1)OCCO3	6.4%	0.1%	i	0.4%	31.6µM*	0.7
O=C(O)c1ccc(S(=O)(=O)NCC2CCCCC2)cc1	23.8%[15.4 µM]	9.8%	i	4.6%	·	9.6
Cc1ccc(-c2cc(C(F)(F)F)n3nc(-c4ccc(Cl)cc4)cc3n2)cc1	·	·	·	9.7%	1.4%	1.8
CC(=O)c1ccc(N2CCN(C(=O)c3cc(-c4ccc5c(c4)OCO5)nc4ccccc34)CC2)cc1	-11.4%	-1.2%	i	-0.4%	31.6µM*	0.1
CCOC(=O)CNC(=O)Nc1ccccc1C(=O)OC	3.7%	-4.8%	i	-0.4%	28.2µM*	-0.6
C(=N\C(/N=C/c1ccco1)c1ccco1)/c1ccco1	0.0%	0.6%	i	0.3%	15.8µM*	8.1
Cc1onc(-c2ccccc2)c1C(=O)NCc1ccc2c(c1)OCO2	-38.1%	-3.5%	i	0.6%	-0.1%	-4.7
CC(C)(C)OC(=O)N[C@@H](Cc1ccccc1)c1nnc(S(=O)(=O)Cc2cccc(F)c2)o1	5.6%	9.7%	i	0.6%	-1.1%	-119.0*
O=C(C1CCN(c2nc3ccccc3[nH]2)CC1)N1CCN(c2ccccc2)CC1	·	·	·	4.4%	-0.2%	-21.4
COCCN(C(=O)COC(=O)/C=C/c1ccc(OC)c(OC)c1)c1c(N)n(Cc2ccccc2)c(=O)[nH]c1=O	-6.5%[15.4 µM]	7.3%	i	0.1%	?	-3.1
COc1cc2c(cc1NC(=O)C(C)N1CCN(S(=O)(=O)c3ccccc3[N+](=O)[O-])CC1)oc1ccccc12 (stereo not given)	-19.0%	-5.2%	i	-0.9%	-5.7%	1.6
NS(=O)(=O)c1ccc(CCNc2nccn(-c3cccc(C(F)(F)F)c3)c2=O)cc1	·	·	·	-1.4%	-10.4%	·
O=C(O)CCc1nn2c3ccccc3n(CCO)c2nc1=O	-13.9%[15.4 µM]	10.2%	i	4.5%	·	-7.3
CC(=O)c1cccc(N(C(=O)c2csnn2)C(C(=O)NC2CCCC2)c2ccccc2)c1 (stereo not given)	2.8%	-6.6%	i	2.3%	·	-79.6*
Cc1ccc2nc(-c3ccc(Cl)s3)c(Nc3ccc4c(c3)OCCO4)n2c1	·	·	·	2.6%	?	-14.8
Cc1ccccc1-n1nc(CO)c(C(=O)NCC(c2ccccc2)c2ccccc2)n1	·	·	·	1.7%	-12.7%	?
Clc1ccc(-c2csc(NNC3=NCCCCC3)n2)cc1	1.6%	18.8%	-111.5%*	1.9%	-2.8%	-3.7
Cc1oc2c(c1C(=O)c1ccccc1)C(=O)C(=O)c1ccccc1-2	0.8%	?	?	2.0%	1.8%	-65.5*
